PubChem BioAssay AID1259423 (Fisher Drug Discovery Resource Center, 2018)
Out of some 270,000 compounds screened, about 410 (0.15%) were called active. No stated cut-off is given here; in the data, active means activation above about 40%; inactive means the rest, inconclusive results apart. For the sample, actives were picked, then their nearest neighbours and some compounds at random.

System: Aedes aegypti neuropeptide Y-like receptor 7 (NPYLR7)
Assay: agonists of mosquito NPYLR7 receptor, primary screen, cell-based, Aedes aegypti, calcium fluorescence, mosquito biting behavior (AID 1259423);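 further: 0% = vehicle and 100% = reference agonist at the receptor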
Conditions: HEK293T NPYLR7/Galpha15, GCaMP6s calcium fluorescence, at 10 µM, stronger effect = higher value
[1] = measured here: Max-Min RFU normalised activation

CC(=O)Oc1ccc(Cn2c(C)c(C(=O)NCc3ccc(C(C)C)cc3)sc2=O)cc1
activation: -6.93% (inactive)
activation [1]: -8.16%

CCC(C)(NC(=O)C1Cc2ccccc2O1)c1nccs1 (configuration not stated)
activation: -1.24% (inactive)
activation [1]: -2.94%

CCOC(=O)OC(C)OC(=O)C1N2C(=O)C(NC(=O)[C@H](N)c3ccccc3)C2SC1(C)C (some centres not stated)
activation: -11.5% (inactive)
activation [1]: -16.7%

CCc1nc2c(OCC=C(C)C)cccn2c1N(C)C(=O)c1ccco1
activation: 6.84% (inactive)
activation [1]: -5.05%

CC[C@H]1CN(Cc2cc(Cl)cc(OC)c2OC)CC[C@@]1(C)O
activation: -5.14% (inactive)
activation [1]: -11.2%

Brc1ccc2nc(-c3ccccc3)c(NC3CCCCC3)n2c1
activation: -4.85% (inactive)
activation [1]: 5.22%

Nc1ccc2c3c(cccc13)C(=O)NC2=O
activation: 147% (active)
activation [1]: 136%

COc1ccc(C(=O)NNc2nc3c(C)c(C)ccc3s2)cc1
activation: 3.57% (inactive)
activation [1]: -0.501%

O=C(c1cnn(-c2ccccc2)n1)N1CCCC(COCc2ccccc2)C1 (configuration not stated)
activation: 97.3% (active)
activation [1]: 92.7%

Cn1nc(C(F)(F)F)cc1C(=O)N1CCCC(O)(CO)CC1 (configuration not stated)
activation: 3.25% (inactive)
activation [1]: 1.85%

CN1CC2(CCCN(C(=O)c3cccc(Cn4cccn4)c3)CC2)OC1=O (configuration not stated)
activation: 33.4% (inactive)
activation [1]: 15.5%

CN(Cc1ccccc1)C1(C(=O)NCC2COCCO2)Cc2ccccc2C1 (configuration not stated)
activation: 2.27% (inactive)
activation [1]: -0.863%

c1ccc2c(-c3noc4c3CN(CC3CCCO3)CC4)cccc2c1 (configuration not stated)
activation: 14.2% (inactive)
activation [1]: 6.24%

CC(=O)N1CCc2c(sc(NC(=O)c3cccs3)c2-c2nc3ccccc3s2)C1
activation: 3.8% (inactive)
activation [1]: 5.03%

Cc1ccc(CCC(=O)N2CCOC3(CNCCOC3)C2)cc1C (configuration not stated)
activation: 5.94% (inactive)
activation [1]: 6.1%

Cc1c(C(=O)NCc2ccc(C#N)cc2)sc(=O)n1Cc1ccc(C(=O)N(C)C)cc1
activation: 2.34% (inactive)
activation [1]: -0.426%

COCc1c(Br)c(C)nc(OCC(=O)N/N=C\c2cc(Br)c(OCc3ccc(Cl)cc3)c(OC)c2)c1C#N
activation: 25.2% (inactive)
activation [1]: 27.7%

COc1ccc(OC)c(S(=O)(=O)N2CCCC(c3nc4ccccc4s3)C2)c1 (configuration not stated)
activation: -8.36% (inactive)
activation [1]: -7.77%

Cc1ccc(CN(Cc2ccc(F)cc2)C(=O)CNCCN2CCOCC2)s1
activation: 56.1% (active)
activation [1]: 58%

COc1ccc(-c2nc(NC(=O)C3CCCC3)sc2C)cc1
activation: -2.08% (inactive)
activation [1]: 2.65%

CN1CCOC(CCNC(=O)CCC(=O)N2CCCCCC2)C1 (configuration not stated)
activation: 1.36% (inactive)
activation [1]: -0.93%
